High-throughput results deposited in PubChem by National Center for Advancing Translational Sciences (NCATS).
Shown are actives, neighbours in structure and some others; about 19% of the full set was active somewhere.
TDP1 cell noCPT: qHTS for Inhibitors of human tyrosyl-DNA phosphodiesterase 1 (TDP1): qHTS in cells in absence of CPT. DT40 Tdp1-/- hTDP1 cells, no CPT, ATP luminescence, 48 h. Potency, µM (highest dose often 46.2 µM), without a hit: top-dose activity change, negative = growth inhibition, usual class: inhibitors. 420,000 tested, 15% active; note: potency is the fitted concentration of half-maximal effect; nearly all actives have a fitted effect of over 55% in size
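Chicken DT40 Tdp1-/- cells complemented with human TDP1, screened without camptothecin (DMSO vehicle only), 400 cells/well. Compounds pin-transferred, cells incubated at 37 °C for at least 48 hr. Growth read as ATP-dependent luminescence (CellTiter-Glo, 30 min at RT).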
IL-1B inflam inh: blocks inflammasome-driven IL-1 beta release. activity change, % at 57.5 µM. THP-1 LPS/ATP IL-1B secretion, AlphaLISA, 16 h; active compounds read low. AID 743279. 360,000 tested, 4.7% active; in the data active = activity change below about -50%; inconclusive = mostly about -30% to -49%
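THP-1 cells pretreated 1 hr with compounds (up to 57.5 uM final), then stimulated with LPS (250 ng/mL final) plus ATP (1.25 mM final); secreted IL-1B measured by AlphaLISA after 16 hr, decreased signal indicating inhibition.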
HT1080 IDH1KD tx: toxicity to HT-1080 IDH1 knockdown cells (counter line); HT-1080 IDH1 knockdown viability, ATP luminescence, 48 h; Potency, µM (top dose mostly 46.1 µM), inactives show at the top dose activity, negative = toxicity, most hits filed as cytotoxic; 360,000 tested, 2% active;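 note: potency is the fitted concentration of half-maximal effect; 0% = DMSO wells and -100% = cell-free medium wells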
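Assay cells: HT-1080 with IDH1 knockdown, 750 per well, RPMI/5% FBS. Exposure: 48 h at 37 °C following 2 h pre-incubation. Read: CellTiter-Glo luminescence; fitted concentration-response, curve class assigned.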
DT40 TDP1 CPT: growth inhibition of DT40 Tdp1-/-;hTDP1 cells with camptothecin (screen for TDP1 inhibitors). AID 686979. Potency, µM (series often up to 46.2 µM), without a hit: at the top dose activity change, negative = growth inhibition, hits mostly inhibitors. 420,000 tested, 12% active. chicken DT40 Tdp1-/-;hTDP1 cells + 20 nM CPT, ATP luminescence, 48 h; note: potency is the fitted concentration of half-maximal effect; nearly all actives have a fitted effect of over 55% in size
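Cell growth measured by CellTiter-Glo luminescence after a minimum 48 h, 37 C compound exposure with 20 nM CPT in Tdp1-knockout DT40 cells stably expressing hTDP1, seeded 400/well; qHTS titration format.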
HT1080-NT tox: kills 2HG-producing HT-1080-NT fibrosarcoma cells | HT-1080-NT fibrosarcoma viability, CellTiter-Glo ATP luminescence, 48 h | Potency, µM (titrated, usually from 46.1 µM), for the others: at the highest dose activity, negative = less viability, hits mostly cytotoxic | 360,000 tested, 1.6% active | AID 686970;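 note: NT is the 2HG producing partner of a matched IDH1 knockdown line; potency is the fitted concentration of half-maximal effect; 0% = DMSO-treated cells and -100% = media-only wells without cells; nearly all actives have a fitted effect of over 55% in size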
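Luminescent CellTiter-Glo readout after 48 hours of compound exposure at 37 degrees C defined viability of HT-1080-NT cells. Activity was normalized to DMSO wells and cell-free media wells; concentration-response curves were fitted and assigned curve classes.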
* hit, by the source's call; ? = inconclusive; nt = no result given; ! = not active in a repeat. Unless noted, calls come from the whole dose curve; as a rule, active = well fitted curve in the direction sought with a large enough effect; inconclusive = small, poorly fitted or top-dose-only effect, or another doubt; inactive = no such curve, though single readings can be large; an effect the other way counts as inactive or inconclusive. Unless noted, % is set by controls: 0 for no effect and ±100 for the full control effect.

SMILES	TDP1 cell noCPT	IL-1B inflam inh	HT1080 IDH1KD tx	DT40 TDP1 CPT	HT1080-NT tox
CC(C)c1ccc(NC(=O)C2Cc3c(-c4ccc(Cl)cc4)ccnc3O2)cc1 (stereo not drawn)	9.2µM*	?	?	16.4µM*	?
CCn1nc(C)c(NS(=O)(=O)c2ccccc2)c1C	-18.0%	1.8	-1.8%	-5.8%	4.3%
CCn1cc(C(=O)NCCCOC(C)C)c(=O)c2cc(S(=O)(=O)N3CCCC3)ccc21	10.2%	-18.3	12.1%	-3.8%	2.1%
N#C/C(=C\c1cc(Br)ccc1F)C(=O)NC1CC1	?	-2.1	8.8%	13µM*	7.4%
COc1ccc(-c2cccc(NC(=O)c3cccs3)c2)nn1	?	8.3	-10.9%	?	11.0%
Cc1ccc(Nc2cc(C(=O)NC3CCCC3)c3ccccc3n2)cc1C	14.6µM*	nt	nt	13µM*	nt
CCOC(=O)C1=NN(C(=O)c2ccccc2)C(O)(c2ccc(C)cc2)C1 (stereo not drawn)	25.9µM*	18.0	11.8%	?	-4.5%
CC(C(=O)N1c2ccccc2Sc2ccccc21)n1nnc(-c2cccs2)n1 (stereo not drawn)	-0.7%	7.6	0.0%	-9.1%	0.0%
O=C(CNC(=O)C12CC3CC(CC(C3)C1)C2)Nc1ncccc1O	20.9%	26.0	6.4%	-23.4%	-1.4%
Cc1ccc(-c2cc3c(n2-c2ccccc2F)CC(C)(C)CC3=O)cc1	13µM*	nt	nt	18.4µM*	nt
Cc1cc(C)n(C2=NS(=O)(=O)c3ccccc32)n1	?	1.0	19.1%	?	-3.9%
O=C(COc1ccccc1)NC(=S)N1CCc2ccccc21	16.4µM*	14.7	3.1%	?	-0.6%
Cc1cc(OCCCC(=O)Nc2cccc(-n3cnnn3)c2)ccc1Cl	11.6µM*	-6.0	1.1%	?	-0.7%
Cc1csc(N2C(=O)C3C4CCC(O4)C3C2=O)n1 (stereo not drawn)	-8.4%	1.8	0.0%	7.2%	17.4%
CCOc1ccccc1C(=O)Nc1ccc(S(=O)(=O)Nc2nccc(C)n2)cc1	7.2%	19.9	-9.8%	22.0%	-10.9%
CC1Nc2ncnc(N3CCc4ccccc4C3)c2N(Cc2ccc(Br)cc2)C1=O (stereo not drawn)	23.1µM*	?	?	16.4µM*	?
COc1ccccc1N1CCN(C(=O)CSc2nc(-c3ccco3)cc(C(F)(F)F)n2)CC1	23.1µM*	-2.3	-5.4%	?	-1.4%
N#CC1c2ccccc2-c2ccccc2N1C(=O)c1ccccc1 (stereo not drawn)	5.8µM*	63.9	9.2µM*	5.8µM*	?
O=C(C1=C(O)C(=O)N(Cc2ccco2)C1c1cccnc1)c1cc2ccccc2o1 (stereo not drawn)	?	27.6	5.3%	?	14.0%
Cc1ccccc1C(=O)c1c[nH]c(C(=O)NCC2CCCO2)c1 (stereo not drawn)	?	-26.3	17.4%	6.1%	17.1%
COc1ccc(Nc2cc(C(=O)NCCCN3CCN(c4ccc(OC)cc4)CC3)c3ccccc3n2)cc1	8.2µM*	nt	nt	8.2µM*	nt
CCn1c(/C=C/Nc2ccccc2)[n+](CC)c2cc(Cl)c(Cl)cc21	3.26µM*	6.8	?	2.59µM*	-16.8%
COc1ccccc1N1CCN(C(=O)c2ccc3c(c2)CCN3S(=O)(=O)c2ccccc2)CC1	2.91µM*	?	-27.9%	8.2µM*	-12.3%
O=C(OC1C[C@@H]2CC3C[C@H](C1)N2CC3=O)c1c[nH]c2ccccc12 (stereo partly drawn)	21.1µM*	nt	nt	?	nt
COc1ccccc1N1CCN(CCN2C(=O)C3CCCCN3C2=O)CC1 (stereo not drawn)	-7.9%	15.0	9.1%	0.7%	2.6%
Cc1cccc(N2CCN(C(=S)Nc3ccc4nc5n(c(=O)c4c3)CCCCC5)CC2)c1C	20.6µM*	8.1	-6.1%	?	-6.5%
CC1(C)[C@@H]2CC[C@@]1(C)C(=O)C2	3.35µM*!	nt	nt	8.41µM*!	nt
